Here are results for 91 compounds from PubChem BioAssay AID2314 (National Center for Advancing Translational Sciences (NCATS), 2010).

Molecules are shown by their SMILES. Hit rate of the full screen: of about 300,000 compounds, about 37,000 (12%) were called active. Rule as the data show it: active = max response mostly above about 13% (no sharp cut-off); inactive = mostly below about 14%. What follows is part of a selection rich in actives, with near analogues and random picks from the rest.

The assay can be described thus: Cycloheximide Counterscreen for Small Molecule Inhibitors of Shiga Toxin. Also: read at 38.3 µM for the half of the compounds with a filed dose; 0% is about no effect. Conditions: cell reporter, cycloheximide protein synthesis inhibition counterscreen; stronger effect = higher value.
`Cc1ccc2[nH]c(=O)c(CC(=O)O)c(-c3ccccc3)c2c1`: the max response is -1.3% (inactive).

With `COCC(C)NC(=O)c1ccc(Cl)c(Cl)c1` (stereo unspecified), the max response was 0.894% (inactive). The same measure for `CC(=O)c1cnc(-c2ccccc2)s1`: 35.2% (active).

As for `CC(=NCc1ccco1)C1=C(O)c2ccccc2C1=O`, the max response was 24.6% (inactive).

In the case of `Cc1ccccc1-n1nc(C)c2cc(C(=O)NC3CC3)sc21`, the max response was 13.7% (inactive). The same measure for `Cc1cc(N2CCN(c3ccc(F)cc3)CC2)n2ncnc2n1`: 1.63% (inactive); for `CC(=O)c1ccc(N2CCN(C(=O)CCc3ccccc3)CC2)cc1`: 3.1% (inactive). Turning to `COC(=O)c1nc(NC(=O)c2ccccc2)n[nH]1`, the max response is -3.23% (inactive).

As to `CCc1ccc(CN(C)C(=O)CCc2nnc(-c3ccc(-c4ccccc4)cc3)o2)nc1`, the max response is 16.7% (active). The same measure for `CCOC(=O)c1c(C)[nH]c(C(=O)COc2ccc3c(c2)OCO3)c1C`: 18% (inactive); for `Cc1nc([N+](=O)[O-])cn1CC(=O)Nc1ccc(Cl)cc1`: -1.69% (inactive). On to `CSc1ccc(C#N)cc1NC(=O)c1cccc(Cl)c1`, for which the max response is -1.93% (inactive).

As for `Cc1ccc(S(=O)(=O)c2c[nH]c3ccc(Cl)cc3c2=O)cc1`, the max response was -0.873% (inactive). The same measure for `CCCc1c(C)nc2c(Br)cccc2c1Cl`: -2.12% (inactive); for `Cc1ccc(NC(=S)NC(=O)/C=C/c2ccc(Cl)cc2)cc1`: 8.42% (inactive); for `Cc1ccc(Nc2nc(N)nc(CSc3nnc(C)s3)n2)cc1`: 34.9% (active). Consider `Cc1ccnc(NS(=O)(=O)c2ccc(NC(=O)c3oc4ccccc4c3C)cc2)n1`, for which the max response was 1.07% (inactive). For `COc1cccc2sc(NNC(=O)c3nc4ccccc4s3)nc12`, the max response is 12.4% (inactive). The same measure for `O=C(COC(=O)c1ccc(Cl)nc1)NCc1ccc2c(c1)OCO2`: -4.58% (inactive); for `Cc1ccc(NC(=O)CSc2nn3c(=O)c(C)nnc3s2)cc1Cl`: 8.05% (inactive). Then `O=C(Nc1ccc2c(c1)OCO2)c1ccc(N2C(=O)c3ccccc3C2=O)cc1`, with 14.1% (inactive). The same measure for `COc1cccc(NC(=O)C2CCCN(c3ncnc4c3nc3n4CCCCC3)C2)c1` (stereo unspecified): 9.28% (inactive); for `CC(C)(C)NC(=O)C(=O)NN=C1CCCCCCC1`: 17.4% (inactive). For the compound `CSc1nccc(NC(=O)c2ccc(C(C)(C)C)cc2)n1`, the max response was 38.6% (active). Then `CC1CCCC(C)N1/N=C/c1ccccc1OC(F)F` (stereo unspecified), with 7.52% (inactive); and `COc1cccc(/C=C/C(=O)Nc2ccc3c(c2)OCCO3)c1`, with 51.1% (active).

Regarding `COC(=O)c1ccccc1NC(=S)NC(=O)c1ccccc1F`, the max response is -2.77% (inactive). Then `O=Cc1ccc(OCc2cn3ccccc3n2)cc1`, with 31.8% (active).

In the case of `COc1cc(NC(=O)C2=C(C)OCCS2)c(Cl)cc1C(=O)NCCN1CCN(C)CC1`, the max response was -6.54% (inactive). As to `CC(=O)Nc1ccc(CN2CCC(Oc3ccc(C(=O)N4CCCC4)cc3)CC2)cc1`, the max response is -0.693% (inactive). Then `C#CCOc1ccccc1/C=C1/C(=O)ON=C1C`, with 7.98% (inactive). The same measure for `Nc1nnc2c(C(F)(F)F)nc3ccccc3n12`: -5.14% (inactive); for `CC(=NCc1ccco1)c1c(C(F)(F)F)[nH]n(-c2nc3ccccc3s2)c1=O`: 48.5% (active); for `O=C(CSc1ccc(-c2ccccc2)nn1)NCC1CCCO1` (stereo unspecified): 8.54% (inactive).

`COc1ccc(CN(C(=O)CSc2nnc(-c3ccc(OC)c(OC)c3)o2)c2ccc(F)cc2)cc1`: the max response was -0.972% (inactive). Then `Cc1ccc(C(C(=O)NCC2CCCO2)N(C(=O)c2snc(C(N)=O)c2N)c2ccc(C(C)C)cc2)o1` (stereo unspecified), with 8.94% (inactive); and `N#CC(=C1CCCC1)c1nc(-c2ccc(Cl)cc2)cs1`, with 27.6% (inactive); and `Cn1c(=O)[nH]c(=O)c2c1nc(Br)n2CCCCSc1nc2ccccc2o1`, with -4.25% (inactive). For `COc1ccc(Cl)cc1C(=O)NNC(=S)NC(=O)/C=C/c1ccco1`, the max response is 0.62% (inactive).

As for `O=C(NNS(=O)(=O)c1ccc(F)cc1)c1ccc([N+](=O)[O-])cc1Cl`, the max response is -3.45% (inactive). Then `COc1ccc(NC(=O)[C@H](NC(=O)[C@@H]2Cc3ccccc3CN2)c2ccccc2)cc1`, with -1.13% (inactive). The same measure for `CC(=O)CCC(=O)c1ccc2ccccc2c1`: 48.4% (active); for `CCOc1cccc(/C(O)=C2/C(=O)C(=O)N(CCOC)C2c2ccncc2)c1` (stereo unspecified): 3.2% (inactive); for `COc1cc(CNCc2ccc3c(c2)OCO3)c([N+](=O)[O-])cc1OC`: 13.8% (active). The same measure for `O=C(NCCCO)c1cc2c([nH]c3ccccc32)c(-c2ccc(F)cc2)n1`: 1.63% (inactive); for `COc1ccccc1CC(=O)Nc1ccc(F)cc1F`: -2.45% (inactive); for `O=C(COC(=O)c1ccc(Oc2ccccc2)cc1)Nc1nnc(-c2ccccc2)o1`: 13.5% (inactive). In the case of `COc1cccc(CC(=O)Nc2nc(-c3ccc(OC)c(OC)c3)cs2)c1`, the max response is -5.12% (inactive). Then `CNC(=O)N1c2ccccc2C=Cc2ccccc21`, with -2.75% (inactive); and `CCOC(=O)N1CCN(C(=O)C(C)NC(=O)c2ccco2)CC1` (stereo unspecified), with 1.53% (inactive); and `CCc1ccc(Nc2ncc3c(n2)CC(c2ccco2)CC3=O)cc1` (stereo unspecified), with 26.7% (active). Turning to `O=C(O)c1ccc(N=NN2CCOCC2)cc1`, the max response was 39% (active).

For `CC(CO)NCC12CC3CC(CC(C3)C1)C2` (stereo unspecified), the max response is -1.89% (inactive). Then `COc1ccc(C2Nc3ccccc3C(=O)N2c2ccc(Cl)cc2)cc1Cn1cc([N+](=O)[O-])cn1` (stereo unspecified), with 46.2% (active); and `CC1CN/C(=C\C(=O)c2ccc(Br)cc2)C(=O)N1` (stereo unspecified), with 106% (active); and `COc1ccc(OC)c(NC(=O)c2sc3nc(C)cc(C)c3c2N)c1`, with 1.77% (inactive). Then `Cc1ccc(/C=N/NC(=O)COc2ccccc2-c2ccccc2)cc1`, with -1.02% (inactive); and `CCOc1ccccc1-c1cc(C(=O)N/N=C(\C)c2cccnc2)c2ccccc2n1`, with -1.08% (inactive). Then `Cc1cccc(S(=O)(=O)N2CN(CC3CCCO3)c3nc4ccccc4nc32)c1` (stereo unspecified), with 12.8% (inactive); and `CCC(=O)N(CCc1ccccc1)Cc1cc2cc(C)ccc2[nH]c1=O`, with -3.02% (inactive).

On to `Cc1ccc(C(=O)Cn2cccn2)cc1`, for which the max response is 6.54% (inactive). Then `Cc1cc(Cl)ccc1OCCCC(=O)NCc1ccncc1`, with 2.81% (inactive). Consider `O=C(COc1ccc2ccccc2c1)N1CCN(C(=O)c2cccs2)CC1`, for which the max response is -3.04% (inactive). The same measure for `CCOC(=O)c1cc2sccc2n1Cc1ccc(C#N)cc1`: -2.12% (inactive); for `Cc1ccccc1C1=NC(C(F)(F)F)(C(F)(F)F)c2c(n(-c3ccc(F)cc3)c(=O)[nH]c2=O)N1`: -1.61% (inactive); for `COc1cc(Cl)ccc1OCc1cc(C(=O)N(C)CCc2c(C)n[nH]c2C)no1`: 32.5% (inactive).

Regarding `CCC(C(=O)OC)n1cnc2c(oc3ccccc32)c1=O` (stereo unspecified), the max response is -2.56% (inactive). The same measure for `CCOc1ccccc1CNS(=O)(=O)c1cc(-c2cc(C)no2)ccc1C`: 5.17% (inactive). In the case of `Cc1ccc(NC(=O)CN(C)CC(=O)Nc2cccc(F)c2)cc1[N+](=O)[O-]`, the max response was -3.93% (inactive). Then `O=C(c1cc2c(s1)CCC2)N1CCN(c2ccccc2)CC1`, with 35.8% (active); and `NS(=O)(=O)c1ccc(CCNC(=O)c2ccc([N+](=O)[O-])cc2[N+](=O)[O-])cc1`, with -3.47% (inactive).

On to `Cc1scc(C(=O)NNC(=S)NCc2ccccc2)c1C`, for which the max response is -0.644% (inactive).

As to `CNS(=O)(=O)c1cccc(C(=O)NC2CCCc3ccccc32)c1` (stereo unspecified), the max response is -2.97% (inactive). The same measure for `CCCn1nnnc1NC(=O)COc1ccc(Cl)cc1C`: 14.6% (inactive); for `CCNC(=O)COC(=O)CCNC(=O)c1cccc(C)c1`: 10.1% (inactive). Then `Cc1sc(NC(=S)NC(=O)c2cccs2)nc1-c1ccc(CC(C)C)cc1`, with 9.37% (inactive). Then `CC(C)(C)C(=O)CSc1nc2ccccc2o1`, with 34.5% (active).

Turning to `CCOc1ccc(S(=O)(=O)Nc2ccc(OC)nc2)cc1`, the max response is -3.62% (inactive).

On to `FC(F)(F)c1nc(-c2ccccc2)ncc1-c1nnnn1-c1ccccc1`, for which the max response was -1.17% (inactive). Then `Cc1ccc(NC2CCCN(C(=O)CCc3cn[nH]c3)C2)cc1C` (stereo unspecified), with 2.58% (inactive). Regarding `CC(C)C(C)NC(=O)COc1nc2ccccc2nc1N(C)C1CCCCC1` (stereo unspecified), the max response was -4.63% (inactive). The same measure for `COc1ccc(CCN2C(=O)CC(N3CCC(C(N)=O)CC3)C2=O)cc1OC` (stereo unspecified): 3.18% (inactive).

Consider `Cc1cc(C)nc(NC(=O)c2cccc([N+](=O)[O-])c2)c1`, for which the max response was -2.71% (inactive).

In the case of `COc1ccc(S(=O)(=O)NC(C)C(=O)N2CCCCCC2)cc1` (stereo unspecified), the max response is -0.827% (inactive).

As to `CS(=O)(=O)C1=NN2C(=N)/C(=C\c3ccc(OCCOc4ccccc4)cc3)C(=O)N=C2S1`, the max response is 8.57% (inactive). Then `CCCOc1ccc(-c2c(C(=O)N/N=C/c3ccco3)nnn2-c2nonc2N)cc1`, with -0.593% (inactive); and `Cc1ccc(NC(=O)Nc2cccc(C(F)(F)F)c2)nc1`, with 9.81% (inactive). As to `O=[N+]([O-])c1cc(C(F)(F)F)ccc1NCCc1ccncc1`, the max response is 9.83% (inactive). The same measure for `O=C(C[n+]1cc(Br)cc2ccccc21)c1ccc(F)cc1`: 3.72% (inactive). Then `Cn1c(SCC(=O)N2CCCC2)nnc1-c1ccc2c(c1)OCO2`, with 18.9% (active); and `CCOC(=O)C1=C(CN2CCCCCC2)NC(=O)NC1c1cccc([N+](=O)[O-])c1` (stereo unspecified), with -4.55% (inactive).
